Only some compounds are listed: those with a hit (about 19% of all), similar ones and a draw of the others.
DT40 TDP1 CPT: growth inhibition of DT40 Tdp1-/-;hTDP1 cells with camptothecin (screen for TDP1 inhibitors) | AID 686979 | chicken DT40 Tdp1-/-;hTDP1 cells + 20 nM CPT, ATP luminescence, 48 h | hit rate 12% among 420,000 | Potency, µM (top dose mostly 46.2 µM), most hits filed as inhibitors; also: nearly all actives have a fitted effect of over 55% in size
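Chicken DT40 Tdp1-/- cells stably complemented with human TDP1 were seeded at 400 cells/well in medium containing 20 nM camptothecin, exposed to pin-transferred compounds, and grown at 37 °C for at least 48 hr. Viability was read as ATP luminescence.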
HT1080NT lethal: kills 2HG-producing HT-1080-NT fibrosarcoma cells; AID 686970; Potency, µM (top dose mostly 46.1 µM), usual class: cytotoxic; HT-1080-NT fibrosarcoma viability, CellTiter-Glo ATP luminescence, 48 h; hit rate 1.6% among 360,000;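 also: NT is the 2HG producing partner of a matched IDH1 knockdown line; nearly all actives have a fitted effect of over 55% in size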
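750 cells/well, RPMI + 5% FBS; 2 h settle, compound pin-transfer, 48 h at 37 degrees C. CellTiter-Glo 10 min RT, luminescence. Normalized to DMSO and media-only wells.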
KB-3-1 cytotox: KB-3-1 parental cell cytotoxicity; KB-3-1 viability, CellTiter-Glo ATP luminescence, 72 h; Potency, µM (series often up to 46.1 µM), actives largely listed as cytotoxic; hit rate 1.4% among 400,000; AID 1347075; also: nearly all actives have a fitted effect of over 60% in size
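Cytotoxicity in the drug-sensitive parental line KB-3-1 was scored as loss of CellTiter-Glo luminescence following 72 h incubation with compound. Values come from curve fitting of normalized concentration-response data.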
KB-V1 cytotox: KB-V1 MDR subline cytotoxicity. KB-V1 MDR cells viability, CellTiter-Glo, 72 h. Potency, µM (doses to about 46.1 µM), actives largely listed as cytotoxic. hit rate 3.4% among 400,000; also: nearly all actives have a fitted effect of over 60% in size
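qHTS viability screen in drug-selected KB-V1 MDR cells: 72 h compound treatment at 37 degrees C, ATP luminescence end point.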
DT40 TDP1 no CPT: qHTS for Inhibitors of human tyrosyl-DNA phosphodiesterase 1 (TDP1): qHTS in cells in absence of CPT | DT40 Tdp1-/- hTDP1 cells, no CPT, ATP luminescence, 48 h | Potency, µM (titrated, usually from 46.2 µM), most hits filed as inhibitors | hit rate 15% among 420,000; also: nearly all actives have a fitted effect of over 55% in size
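Camptothecin absent (DMSO only). Human TDP1-complemented DT40 knockout cells, 400 cells/well, 37 °C for minimum 48 hr; ATP measured via CellTiter-Glo, 30 min dark incubation, luminescence.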
HT1080 IDH1KD tx: HT-1080 IDH1 knockdown cell toxicity (counter line). HT-1080 IDH1 knockdown viability, ATP luminescence, 48 h. Potency, µM (titrated, usually from 46.1 µM), most hits filed as cytotoxic. hit rate 2% among 360,000
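CellTiter-Glo luminescence after 48 h compound exposure at 37 degrees C of IDH1-knockdown HT-1080 cells in 5% FBS RPMI. %Activity scaled between DMSO wells and cell-free media wells, with curves fitted and assigned curve classes.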
Of the large screens only hits and unclear results are named; the others gave an inactive call. Calls follow the shape of the dose curve; as a rule, active = well fitted curve in the direction sought with a large enough effect; inconclusive = small, poorly fitted or top-dose-only effect, or another doubt; inactive = no such curve, though single readings can be large; an effect the other way counts as inactive or inconclusive.

CCN(CC)S(=O)(=O)c1ccc2c(c1)c(=O)c(C(=O)NCCc1ccc(OC)c(OC)c1)cn2C	DT40 TDP1 CPT 18µM, DT40 TDP1 no CPT inconclusive
CCOc1ccc2[nH]cc(S(=O)(=O)c3ccc(F)cc3)c(=O)c2c1	DT40 TDP1 CPT 9.2µM, KB-3-1 cytotox inconclusive, DT40 TDP1 no CPT 9.2µM
O=C(c1cccs1)N1C[C@@H](n2cc(C3CC3)nn2)[C@H](O)C[C@@H]1c1ccccc1	DT40 TDP1 no CPT inconclusive
O=C(NC1CCN(Cc2ccccc2)CC1)C1CCN(S(=O)(=O)c2cccc3cccnc23)CC1	DT40 TDP1 CPT 18µM, DT40 TDP1 no CPT 15µM
CNC(=O)c1ccsc1NC(=O)c1ccc(S(=O)(=O)N2CCCc3ccccc32)cc1	DT40 TDP1 CPT 21µM, KB-3-1 cytotox 8.2µM, KB-V1 cytotox inconclusive, DT40 TDP1 no CPT 21µM
CCCCNC(=S)N(C)/N=C/c1c(C)[nH]c2ccccc12	KB-V1 cytotox inconclusive
COc1cccc(NC(=O)CN(C)C(=O)CC2Sc3ccccc3NC2=O)c1 (stereo not given)	KB-V1 cytotox 23µM
CNS(=O)(=O)c1cc(NC(=O)c2cncn2-c2ccccc2)ccc1C	none
Cc1ccccc1NC(=O)CSc1nc2ccc(NC(=O)c3ccco3)cc2s1	DT40 TDP1 CPT 16µM, DT40 TDP1 no CPT 21µM (no result: HT1080NT lethal, HT1080 IDH1KD tx)
Cc1ccc(NCC(=O)N/N=C\C(Br)=C\c2ccccc2)cc1	DT40 TDP1 CPT 3.3µM, HT1080NT lethal inconclusive, DT40 TDP1 no CPT 5.8µM, HT1080 IDH1KD tx 16µM
Cc1ccccc1NC(=O)c1cccc(NC(=O)c2ccco2)c1	none
C(=N\Nc1nc2ccccc2[nH]1)/c1ccccn1	DT40 TDP1 CPT inconclusive, HT1080NT lethal inconclusive, DT40 TDP1 no CPT 21µM, HT1080 IDH1KD tx 18µM
COc1cccc(C2CC(=O)Nc3c2c(=O)[nH]c2ncnn32)c1OC (stereo not given)	none (no result: DT40 TDP1 CPT, HT1080NT lethal, DT40 TDP1 no CPT, HT1080 IDH1KD tx)
Cc1cc(C)n(C(=O)Cn2nc([N+](=O)[O-])c(Br)c2C)n1	none
CCCC1=C(C(=O)OCC)C(c2cccs2)n2ncnc2N1 (stereo not given)	KB-V1 cytotox inconclusive, DT40 TDP1 no CPT inconclusive
Cc1sc2ncnc(SCC(=O)N(C(C)C)C(C)C)c2c1C	none
Cc1cc(C)c(NC(=O)COC(=O)c2cc([N+](=O)[O-])ccc2N2CCOCC2)c(C)c1	KB-V1 cytotox inconclusive
O=C(COC(=O)CCC(=O)c1cccs1)NCc1ccccc1	none
COc1ccc(C(=O)CSc2nc(C(C)(C)C)nc3ccccc23)cc1	DT40 TDP1 CPT inconclusive, DT40 TDP1 no CPT 21µM
CCOc1ccc(NC(=O)[C@@H]2CCC(=O)N2C2OC(=O)c3ccccc32)cc1 (stereo not given in full)	none
NC(=S)NN=Cc1c[nH]c2nccnc12	DT40 TDP1 CPT 16µM, DT40 TDP1 no CPT 13µM, HT1080 IDH1KD tx inconclusive
CC(=O)Nc1ccc(-c2ccnc3c2CC(C(=O)Nc2cccc(OC(F)(F)F)c2)O3)cc1 (stereo not given)	DT40 TDP1 CPT 21µM, HT1080NT lethal inconclusive, KB-3-1 cytotox inconclusive, KB-V1 cytotox inconclusive, DT40 TDP1 no CPT 18µM, HT1080 IDH1KD tx inconclusive
COc1ccccc1Nc1nnc(SCC(=O)Nc2nc(-c3ccc(F)cc3)cs2)s1	DT40 TDP1 CPT 15µM, HT1080NT lethal 23µM, DT40 TDP1 no CPT 13µM, HT1080 IDH1KD tx inconclusive
